In PubChem BioAssay (NCI):
This is part of a sample that, as a whole, favours compounds with a hit. Of some 79,000 tested, about 15% had one in any assay. The source made the active and inactive calls. Rule as the data show it: active = growth inhibition above about 70%; inactive = the rest.

Key:
[1] = NCI Yeast Anticancer Drug Screen. Data for the rad52 strain (AID 147);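 also: 0% = growth of vehicle-treated control cultures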; conditions: S. cerevisiae rad52 mutant growth inhibition, stronger effect = higher value
Outline: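 Vehicle-treated cultures served as the reference for growth inhibition of compound-exposed yeast bearing a DNA repair mutation.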

[2] = NCI Yeast Anticancer Drug Screen. Data for the wt1 strain (AID 149);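 also: 0% = growth of vehicle-treated wt1 cultures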; conditions: S. cerevisiae wt1 strain (SPY 50644) growth inhibition, stronger effect = higher value
Outline: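 Yeast wt1 strain exposed to compounds; growth inhibition measured relative to vehicle-treated controls.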

[3] = NCI Yeast Anticancer Drug Screen. Data for the rad50EPP+ strain (AID 151);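 also: 0% = growth of vehicle-treated control cultures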; conditions: S. cerevisiae rad50 mutant strain, stronger effect = higher value
Outline: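 In this screen, rad50EPP+ yeast were exposed to compounds. Growth inhibition was scored against vehicle-treated controls.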

[4] = NCI Yeast Anticancer Drug Screen. Data for the mgt1 strain (AID 153); conditions: S. cerevisiae mgt1 mutant growth inhibition, stronger effect = higher value
Outline: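 mgt1 strain exposed; growth vs vehicle control recorded as inhibition.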

[5] = NCI Yeast Anticancer Drug Screen. Data for the rad50 strain (AID 155);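 also: 0% = growth of vehicle-only cultures of the same strain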; conditions: S. cerevisiae rad50 strain growth inhibition, stronger effect = higher value
Outline: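 Yeast carrying a defined DNA repair defect were exposed to test compounds, and growth was compared with vehicle-treated controls to give percent inhibition.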

[6] = NCI Yeast Anticancer Drug Screen. Data for the mec2-1 strain (AID 157); conditions: S. cerevisiae mec2-1 strain, stronger effect = higher value
Outline: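 Vehicle-treated cultures served as reference for growth inhibition of compound-exposed mec2-1 yeast.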

[7] = NCI Yeast Anticancer Drug Screen. Data for the rad14 strain (AID 159);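 also: 0% = growth of vehicle-treated control cultures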; conditions: S. cerevisiae rad14 strain growth inhibition, stronger effect = higher value
Outline: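 Yeast cells carrying a defined DNA-repair defect were exposed to compounds, and growth inhibition was calculated relative to vehicle-treated control cultures.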

[8] = NCI Yeast Anticancer Drug Screen. Data for the sgs1 mgt1 strain (AID 161);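 also: 0% = growth of cultures given vehicle only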; conditions: S. cerevisiae sgs1 mgt1 strain, stronger effect = higher value
Outline: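 Test agents were incubated with a DNA-repair-mutant yeast strain. Growth was then read and compared against vehicle-treated controls.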

[9] = NCI Yeast Anticancer Drug Screen. Data for the CLN2oe strain (AID 163);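 also: 0% = growth of vehicle-only control cultures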; conditions: S. cerevisiae CLN2oe strain, stronger effect = higher value
Outline: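 Inhibition relative to vehicle-treated yeast is reported. Cells: strain with genetic alteration in cell-cycle control, grown with compound.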

[10] = NCI Yeast Anticancer Drug Screen. Data for the cln2 rad14 strain (AID 165);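 also: 0% = growth equal to vehicle treated cultures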; conditions: S. cerevisiae cln2 rad14 strain, stronger effect = higher value
Outline: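 Each compound was tested on cln2 rad14 yeast. Inhibition of growth was calculated against vehicle-exposed controls.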

[11] = NCI Yeast Anticancer Drug Screen. Data for the bub3 strain (AID 167); conditions: S. cerevisiae bub3 mutant strain, stronger effect = higher value
Outline: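 Compounds were applied to a genetically altered yeast strain carrying a cell-cycle control defect. Growth inhibition was scored against vehicle-treated controls.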

[12] = NCI Yeast Anticancer Drug Screen. Data for the wt2 strain (AID 169);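 also: 0% = growth of vehicle-treated yeast cultures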; conditions: S. cerevisiae wt2 strain growth inhibition, stronger effect = higher value
Outline: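 Inhibition of yeast growth was determined after compound treatment, normalised to controls receiving only vehicle.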

[13] = NCI Yeast Anticancer Drug Screen. Data for the mlh1 strain (AID 171);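 also: 0% = growth of vehicle-treated control cultures of the same strain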; conditions: S. cerevisiae mlh1 strain growth inhibition, stronger effect = higher value
Outline: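 Vehicle-normalised growth inhibition of a repair- or checkpoint-altered yeast strain following compound treatment.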

[14] = NCI Yeast Anticancer Drug Screen. Data for the sgs1 strain (AID 173);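 also: 0% = growth of vehicle-only control cultures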; conditions: S. cerevisiae sgs1 mutant, stronger effect = higher value
Outline: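 Screen format: yeast with repair or checkpoint alterations, compound exposure, growth read relative to vehicle.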

[15] = NCI Yeast Anticancer Drug Screen. Data for the mlh1 rad18 strain (AID 175); conditions: S. cerevisiae mlh1 rad18 strain growth inhibition, stronger effect = higher value
Outline: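 Vehicle-treated cultures served as the reference for growth inhibition in a yeast strain carrying DNA damage repair alterations exposed to each compound.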

[16] = NCI Yeast Anticancer Drug Screen. Data for the rad18 strain (AID 177); conditions: S. cerevisiae rad18 mutant growth inhibition, stronger effect = higher value
Outline: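 Test articles were incubated with altered yeast defective in DNA damage repair. Results are given as inhibition of growth versus vehicle.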

[17] = at 5.0 µM (retest, dose inferred, filed as 0.5)
[18] = at 50.0 µM (retest, dose inferred, filed as 5.0)

Measured: growth inhibition

CCn1c(O)c(C=Nc2ccccc2)s/c1=N/Nc1nc(-c2ccccc2)cs1
inactive: [1]; at 1.2 µM 12% | [1]; at 3.7 µM 5% | [1]; at 11.0 µM 10% | [1]; at 33.0 µM 4% | [1]; at 100.0 µM 20% | [2]; at 1.2 µM -87% | [2]; at 3.7 µM -1% | [2]; at 11.0 µM 0% | [2]; at 33.0 µM 0% | [2]; at 100.0 µM -3% | [3]; at 1.2 µM 7% | [3]; at 3.7 µM 19% | [3]; at 11.0 µM 32% | [3]; at 33.0 µM 54% | [4]; at 1.2 µM 0% | [4]; at 3.7 µM 10% | [4]; at 11.0 µM 18% | [4]; at 33.0 µM 21% | [4]; at 100.0 µM 24% | [5]; at 1.2 µM -2% | [5]; at 3.7 µM 6% | [5]; [17] -12% | [5]; at 11.0 µM 14% | [5]; at 33.0 µM 15% | [5]; [18] 12% | [5]; at 50.0 µM 41.7% | [5]; at 100.0 µM 11% | [6]; at 1.2 µM -6% | [6]; at 3.7 µM -1% | [6]; [17] -25% | [6]; at 11.0 µM -1% | [6]; at 33.0 µM -1% | [6]; [18] 11% | [6]; at 50.0 µM 23.8% | [6]; at 100.0 µM 2% | [7]; at 1.2 µM 0% | [7]; at 3.7 µM 6% | [7]; at 11.0 µM 9% | [7]; at 33.0 µM 7% | [7]; at 100.0 µM 1% | [8]; [17] -7% | [8]; [18] 27% | [8]; at 50.0 µM 43.5% | [9]; at 1.2 µM -6% | [9]; at 3.7 µM -11% | [9]; at 11.0 µM -7% | [9]; at 33.0 µM -9% | [9]; at 100.0 µM 17% | [10]; [17] -1% | [10]; [18] 15% | [10]; at 50.0 µM 25.3% | [11]; at 1.2 µM -5% | [11]; at 3.7 µM -3% | [11]; [17] -14% | [11]; at 11.0 µM -4% | [11]; at 33.0 µM 12% | [11]; at 100.0 µM 50% | [12]; at 1.2 µM -3% | [12]; at 3.7 µM -2% | [12]; at 11.0 µM -1% | [12]; at 33.0 µM 2% | [12]; at 100.0 µM 11% | [13]; at 1.2 µM -2% | [13]; at 3.7 µM 3% | [13]; at 11.0 µM 3% | [13]; at 33.0 µM 4% | [13]; at 100.0 µM 12% | [14]; at 1.2 µM -10% | [14]; at 3.7 µM 7% | [14]; at 11.0 µM 13% | [14]; at 33.0 µM 22% | [14]; at 100.0 µM 36% | [15]; [17] -10% | [15]; [18] 25% | [15]; at 50.0 µM 61.8% | [16]; at 1.2 µM -3% | [16]; at 3.7 µM -3% | [16]; at 11.0 µM -5% | [16]; at 33.0 µM 9% | [16]; at 100.0 µM -12%
active: [3]; at 100.0 µM 74% | [11]; [18] 74% | [11]; at 50.0 µM 75.5%

O=C(CC(C(=O)O)N1CCOCC1)c1ccccc1 (stereo unspecified)
active: [1]; at 100.0 µM 73% | [5]; at 100.0 µM 77% | [10]; [17] 81% | [11]; [17] 98% | [12]; at 100.0 µM 71% | [13]; at 100.0 µM 77% | [14]; at 100.0 µM 80% | [16]; at 33.0 µM 80% | [16]; at 100.0 µM 91%
inactive: [1]; at 1.2 µM -1% | [1]; at 3.7 µM -2% | [1]; at 11.0 µM 0% | [1]; at 33.0 µM 32% | [2]; at 1.2 µM -1% | [2]; at 3.7 µM -2% | [2]; at 11.0 µM 0% | [2]; at 33.0 µM 12% | [2]; at 100.0 µM 47% | [3]; at 1.2 µM -2% | [3]; at 3.7 µM -1% | [3]; at 11.0 µM 2% | [3]; at 33.0 µM 12% | [3]; at 100.0 µM 43% | [4]; at 1.2 µM -3% | [4]; at 3.7 µM -3% | [4]; at 11.0 µM 1% | [4]; at 33.0 µM 33% | [4]; at 100.0 µM 65% | [5]; at 1.2 µM -3% | [5]; at 3.7 µM 1% | [5]; [17] 13% | [5]; at 11.0 µM 2% | [5]; at 33.0 µM 36% | [5]; [18] 65% | [5]; at 50.0 µM 49% | [6]; at 1.2 µM -6% | [6]; at 3.7 µM -11% | [6]; [17] -2% | [6]; at 11.0 µM 2% | [6]; at 33.0 µM 31% | [6]; [18] 41% | [6]; at 50.0 µM 12.4% | [6]; at 100.0 µM 66% | [7]; at 1.2 µM -3% | [7]; at 3.7 µM -5% | [7]; at 11.0 µM 0% | [7]; at 33.0 µM 3% | [7]; at 100.0 µM 29% | [8]; [17] -6% | [8]; [18] 54% | [8]; at 50.0 µM 3.3% | [9]; at 1.2 µM -4% | [9]; at 3.7 µM -9% | [9]; at 11.0 µM -10% | [9]; at 33.0 µM -2% | [9]; at 100.0 µM 22% | [10]; [18] 17% | [10]; at 50.0 µM -16.2% | [11]; at 1.2 µM -16% | [11]; at 3.7 µM -17% | [11]; at 11.0 µM -8% | [11]; at 33.0 µM 29% | [11]; [18] 60% | [11]; at 50.0 µM 21.3% | [11]; at 100.0 µM 68% | [12]; at 1.2 µM -4% | [12]; at 3.7 µM -3% | [12]; at 11.0 µM 0% | [12]; at 33.0 µM 31% | [13]; at 1.2 µM -3% | [13]; at 3.7 µM -3% | [13]; at 11.0 µM 4% | [13]; at 33.0 µM 37% | [14]; at 1.2 µM 0% | [14]; at 3.7 µM 5% | [14]; at 11.0 µM 19% | [14]; at 33.0 µM 56% | [15]; [17] 10% | [15]; [18] 47% | [15]; at 50.0 µM 47.9% | [16]; at 1.2 µM -1% | [16]; at 3.7 µM 5% | [16]; at 11.0 µM 28%
